“And” between values parts separate entries of the source, which are not always exact repeats. Identical values can stand only once. The source made the active and inactive calls. How the source made its calls: active means hit-call score of the fitted dose curve at least 0.9, where 1 is the maximum; inactive means score below 0.9.
How the values were obtained:
[1] = read-out: Tissue plasminogen activator (tPA), PLAT (gene 5327); test: BSK_BE3C_tPA: BioMAP Diversity Plus: BE3C Assay for Tissue plasminogen activator (tPA) Biomarker Activity (AID 2283041); settings: primary human bronchial epithelial cells; actives raise or lower the signal
Method in brief: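 Bidirectional curve fitting relative to DMSO defined activity, with tPA detected by ELISA in chemically treated human bronchial epithelial primary cells at 24 hours.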

[2] = read-out: Interleukin-8 (IL8), CXCL8 (gene 3576); test: BSK_CASM3C_IL8: BioMAP Diversity Plus: CASM3C Assay for Interleukin-8 (IL8) Biomarker Activity (AID 2283042); settings: primary human coronary artery smooth muscle cells; actives raise or lower the signal;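 further: IL-8 protein level quantified by ELISA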
[3] = read-out: Human Leukocyte Antigen - DR isotype (HLADR), HLA-DRA (gene 3122); test: BSK_CASM3C_HLADR: BioMAP Diversity Plus: CASM3C Assay for Human Leukocyte Antigen - DR isotype (HLADR) Biomarker Activity (AID 2283043); settings: primary human coronary artery smooth muscle cells; actives raise or lower the signal;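 further: cell-surface HLA-DR protein level quantified by ELISA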
[4] = read-out: Macrophage colony-stimulating factor (MCSF), CSF1 (gene 1435); test: BSK_CASM3C_MCSF: BioMAP Diversity Plus: CASM3C Assay for Macrophage colony-stimulating factor (MCSF) Biomarker Activity (AID 2283044); settings: primary human coronary artery smooth muscle cells; actives raise or lower the signal;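 further: M-CSF protein amount quantified by ELISA after 24 h exposure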
[5] = read-out: Low-density lipoprotein receptor (LDLR), LDLR (gene 3949); test: BSK_CASM3C_LDLR: BioMAP Diversity Plus: CASM3C Assay for Low-density lipoprotein receptor (LDLR) Biomarker Activity (AID 2283045); settings: primary human coronary artery smooth muscle cells; actives raise or lower the signal;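 further: LDLR protein level on the cell surface quantified by ELISA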
[6] = read-out: Monocyte Chemoattractant Protein-1 (MCP1), CCL2 (gene 6347); test: BSK_CASM3C_MCP1: BioMAP Diversity Plus: CASM3C Assay for Monocyte Chemoattractant Protein-1 (MCP1) Biomarker Activity (AID 2283046); settings: primary human coronary artery smooth muscle cells; actives raise or lower the signal;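 further: MCP-1 level quantified by ELISA 24 h after dosing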
[7] = BSK_CASM3C_Proliferation: Cell Proliferation Assessment in the BioMAP Diversity Plus: CASM3C Assay (AID 2283047); settings: primary human coronary artery smooth muscle cells;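 further: sulforhodamine B total protein stain as relative cell number at 560 nm; sub-confluent cells exposed 48 h before staining; fitted both ways against DMSO so gain or loss of cell number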
[8] = read-out: Monokine induced gamma interferon (MIG), CXCL9 (gene 4283); test: BSK_CASM3C_MIG: BioMAP Diversity Plus: CASM3C Assay for Monokine induced gamma interferon (MIG) Biomarker Activity (AID 2283048); settings: primary human coronary artery smooth muscle cells; actives raise or lower the signal;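 further: MIG protein level measured by ELISA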
[9] = read-out: serum amyloid A (SAA), SAA1 (gene 6288); test: BSK_CASM3C_SAA: BioMAP Diversity Plus: CASM3C Assay for serum amyloid A (SAA) Biomarker Activity (AID 2283049); settings: primary human coronary artery smooth muscle cells; actives raise or lower the signal;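 further: SAA protein level quantified by ELISA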
[10] = BSK_CASM3C_SRB: Viability Assessment in the BioMAP Diversity Plus: CASM3C Assay (AID 2283050); settings: primary human coronary artery smooth muscle cells;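 further: total protein by SRB staining as cytotoxicity measure in parallel cultures; cells exposed to compound for 24 h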

Measured: AC50

CN(C)NC(=O)CCC(=O)O
inactive: all assays above

O=[N+]([O-])c1cc(C(F)(F)F)c(Cl)c([N+](=O)[O-])c1Nc1ncc(C(F)(F)F)cc1Cl
active: [1] 20 µM | [2] 4.49 µM and 10.8 µM | [3] 2.16 µM and 10 µM | [4] 1.72 µM and 6.05 µM | [6] 4.23 µM and 9.83 µM | [7] 2.28 µM and 1.22 µM | [8] 3.98 µM and 8.05 µM | [9] 3.5 µM and 6.78 µM | [10] 2.04 µM and 5.51 µM
inactive: [5]

CC(C)[C@H](C(=O)O[C@H](C#N)c1cccc(Oc2ccccc2)c1)c1ccc(Cl)cc1
active: [7] 9.47 µM
inactive: all other assays above

CC[C@H](C)[C@H]1O[C@]2(C=C[C@@H]1C)C[C@@H]1C[C@@H](C/C=C(\C)[C@@H](O[C@H]3C[C@H](OC)[C@@H](O[C@H]4C[C@H](OC)[C@@H](NC)[C@H](C)O4)[C@H](C)O3)[C@@H](C)/C=C/C=C3\CO[C@@H]4[C@H](O)C(C)=C[C@@H](C(=O)O1)[C@]34O)O2
inactive: [1] | [5]
active: [2] 14.2 µM | [3] 12.6 µM | [4] 11.6 µM | [6] 12.9 µM | [7] 5.53 µM | [8] 13.7 µM | [9] 9.71 µM | [10] 11.6 µM

CCOP(=S)(OCC)Oc1cc(C)nc(C(C)C)n1
active: [7] 14.3 µM
inactive: all other assays above

CCOP(=S)(OCC)Oc1ccc([N+](=O)[O-])cc1
inactive: all assays above

CCCCOC(=O)c1ccccc1C(=O)O
inactive: all assays above

CC(C1CC1)C(O)(Cn1cncn1)c1ccc(Cl)cc1 (centres undefined)
inactive: all assays above

C[Si](Cn1cncn1)(c1ccc(F)cc1)c1ccc(F)cc1
inactive: all assays above

CC1=NNC(=O)N(/N=C/c2cccnc2)C1
inactive: all assays above

COc1ccc(C(=CC(=O)N2CCOCC2)c2ccc(Cl)cc2)cc1OC
active: [4] 2.5 µM | [6] 6.65 µM
inactive: all other assays above

CNc1cnn(-c2cccc(C(F)(F)F)c2)c(=O)c1Cl
inactive: all assays above

CCOP(=S)(OCC)OC(Cl)C(Cl)(Cl)Cl (centres undefined)
active: [7] 37 µM
inactive: all other assays above

COP(=O)(OC)SCn1c(=O)oc2cc(Cl)cnc21
active: [4] 9.42 µM | [6] 20 µM | [7] 21.5 µM | [8] 38.8 µM | [10] 24.7 µM
inactive: [1] | [2] | [3] | [5] | [9]

CSc1nc(NC(C)C)nc(NC(C)C)n1
inactive: all assays above

CNC(=O)ON=C(SC)C(=O)N(C)C
inactive: all assays above

O=c1ccc(=O)[nH][nH]1
inactive: all assays above

C=C(C)[C@H]1Cc2c(ccc3c2O[C@@H]2COc4cc(OC)c(OC)cc4[C@@H]2C3=O)O1
active: [7] 3.97 µM
inactive: all other assays above

CCc1cccc(C)c1N(C(=O)CCl)C(C)COC (centres undefined)
inactive: all assays above

C#CC(C)(C)NC(=O)c1cc(Cl)cc(Cl)c1
inactive: all assays above

FC(F)C(F)(F)OCC(Cn1cncn1)c1ccc(Cl)cc1Cl (centres undefined)
inactive: all assays above

CCOP(=S)(OCC)SCCSCC
inactive: all assays above

CCOP(=O)(OCC)Oc1cc(C)nc(C(C)C)n1
active: [5] 20 µM
inactive: all other assays above

CCC(CC)Nc1c([N+](=O)[O-])cc(C)c(C)c1[N+](=O)[O-]
active: [7] 13.9 µM
inactive: all other assays above

COP(=O)(OC)OC(Br)C(Cl)(Cl)Br (centres undefined)
active: [2] 32.2 µM | [4] 27.7 µM | [6] 28.6 µM | [7] 11.2 µM | [8] 29.8 µM | [9] 29.9 µM | [10] 28.8 µM
inactive: [1] | [3] | [5]

Cc1nn(-c2cc(NS(C)(=O)=O)c(Cl)cc2Cl)c(=O)n1C(F)F
inactive: all assays above

Cc1cc(C2CC2)nc(Nc2ccccc2)n1
active: [7] 14.4 µM
inactive: all other assays above

C[N+]1(C)CCCCC1
inactive: all assays above

CCCSP(=O)(OCC)SCCC
inactive: all assays above

CCc1cnc(C2=NC(C)(C(C)C)C(=O)N2)c(C(=O)O)c1 (centres undefined)
inactive: all assays above

C#CCC1=C(C)C(OC(=O)C2C(C=C(C)C)C2(C)C)CC1=O (centres undefined)
active: [7] 26.8 µM
inactive: all other assays above

CCOC(=O)COc1cc(-c2nn(C)c(OC(F)F)c2Cl)c(F)cc1Cl
inactive: all assays above

CC1(C(=O)Nc2ccc(O)c(Cl)c2Cl)CCCCC1
inactive: all assays above

COc1cc(OC)nc(Sc2cccc(Cl)c2C(=O)O)n1
inactive: all assays above

CCOP(=O)(NC(C)C)Oc1ccc(SC)c(C)c1 (centres undefined)
inactive: all assays above

CCOP(=S)(OCC)Oc1ccc2c(C)c(Cl)c(=O)oc2c1
active: [7] 20 µM
inactive: all other assays above

Cc1ccn2nc(S(=O)(=O)Nc3c(F)cccc3F)nc2n1
inactive: all assays above

CSc1nnc(C(C)(C)C)c(=O)n1N
active: [5] 4.43 µM
inactive: all other assays above

CON=C(C(=O)OC)c1ccccc1CON=C(C)c1cccc(C(F)(F)F)c1
active: [6] 2.68 µM | [7] 8.75 µM
inactive: all other assays above

CCCSP(=O)(OCC)Oc1ccc(Br)cc1Cl (centres undefined)
active: [1] 13.4 µM | [7] 32.1 µM
inactive: all other assays above

CNC(=O)Oc1cccc2c1OC(C)(C)O2
inactive: all assays above

CN(C)C(=O)Nc1cccc(C(F)(F)F)c1
inactive: all assays above

CCCCSP(=O)(SCCCC)SCCCC
active: [4] 29.4 µM | [7] 36.8 µM | [10] 31.7 µM
inactive: all other assays above

S=C1NCCN1
inactive: all assays above

CC(Oc1cccc(Cl)c1)C(=O)O (centres undefined)
inactive: all assays above

COc1cccc(C(=O)NN(C(=O)c2cc(C)cc(C)c2)C(C)(C)C)c1C
inactive: all assays above

COP(=O)(OC)C(O)C(Cl)(Cl)Cl (centres undefined)
active: [7] 20 µM
inactive: all other assays above

CCC(=NOC/C=C/Cl)C1=C(O)CC(C2CCOCC2)CC1=O (centres undefined)
inactive: all assays above

CSC1=N[C@@](C)(c2ccccc2)C(=O)N1Nc1ccccc1
active: [7] 11.5 µM
inactive: all other assays above

CCCOc1nn(C(=O)NS(=O)(=O)c2ccccc2C(=O)OC)c(=O)n1C
inactive: all assays above

CCc1cccc(CC)c1N(COC)C(=O)CCl
inactive: all assays above

CCOP(=S)(Oc1cnc(C(C)(C)C)nc1)OC(C)C (centres undefined)
active: [7] 32.2 µM
inactive: all other assays above

CC(C)=CC1C(C(=O)OCN2C(=O)C3=C(CCCC3)C2=O)C1(C)C (centres undefined)
active: [7] 20 µM
inactive: all other assays above

N#CSCSC#N
active: [2] 16.1 µM | [3] 21.4 µM | [4] 16.1 µM | [6] 20.5 µM | [7] 2.16 µM | [8] 14.1 µM | [9] 30.2 µM | [10] 14.6 µM
inactive: [1] | [5]

CCOP(=O)(SC(C)CC)N1CCSC1=O (centres undefined)
inactive: all assays above

CCC(=O)Nc1ccc(Cl)c(Cl)c1
not listed: [9]
inactive: all other assays above

CC(=NC#N)N(C)Cc1ccc(Cl)nc1
inactive: all assays above

CC(C)N(C(=O)SCC(Cl)=C(Cl)Cl)C(C)C
active: [4] 34.4 µM | [7] 37.1 µM | [10] 32.4 µM
inactive: all other assays above

COP(=O)(NC(C)=O)SC (centres undefined)
inactive: all assays above

CN(C)[C@@H]1C(=O)C(C(N)=O)=C(O)[C@@]2(O)C(=O)C3=C(O)c4c(O)cccc4[C@@](C)(O)[C@H]3[C@H](O)[C@@H]12
active: [7] 28.7 µM and 11 µM
inactive: all other assays above

CC(COc1ccc(Oc2ccccc2)cc1)Oc1ccccn1 (centres undefined)
active: [7] 31.8 µM
inactive: all other assays above

CCNc1nc(Cl)nc(NC(C)(C)C#N)n1
active: [3] 9.89 µM
inactive: all other assays above

CCCOCC(=Nc1ccc(Cl)cc1C(F)(F)F)n1ccnc1
active: [1] 32.8 µM | [6] 26 µM | [7] 32.7 µM | [8] 20 µM
inactive: all other assays above

O=C(O)c1cc(Oc2ccc(C(F)(F)F)cc2Cl)ccc1[N+](=O)[O-]
inactive: all assays above

CCCCOC(=O)[C@@H](C)Oc1ccc(Oc2ccc(C#N)cc2F)cc1
inactive: all assays above

Nc1nc(N)nc(NC2CC2)n1
inactive: all assays above

CNC(=O)ON=C(C)SC
inactive: all assays above

CCOC(=O)CC(SP(=O)(OC)OC)C(=O)OCC (centres undefined)
inactive: all assays above

CCCCN(CC)c1c([N+](=O)[O-])cc(C(F)(F)F)cc1[N+](=O)[O-]
inactive: all assays above

CN1COCN(Cc2cnc(Cl)s2)C1=N[N+](=O)[O-]
inactive: all assays above

Nc1c(Cl)cc([N+](=O)[O-])cc1Cl
inactive: all assays above

Source: PubChem BioAssay (EPA / NIEHS)
